Results published in PubChem BioAssay AID488969 (Vanderbilt High Throughput Screening Facility, 2010).
The full ranking holds about 110,000 compounds; the median of “z-score” is about -0.1, and the highest 2% start at about 2. The sample as a whole holds a higher share of the highest values than the screen did. Active and inactive are the calls of the source.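 The calls were made as follows: active = z-score in the third read window above 3 or below -3; inactive = the rest.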

The compounds below were run against Metabotropic glutamate receptor 8 (Rattus norvegicus) (UniProt P70579) (assay: mGluR8 Gi/Go-coupled signaling modulation – cell-based, rat, thallium flux, HTS, primary screen (AID 488969)). Conditions: HEK293 rat mGluR8, GIRK (G protein-gated inwardly rectifying potassium channel) thallium flux, FluoZin2; at 10 µM; stronger effect = higher value; submaximal glutamate (EC20) added with thallium.
Metabotropic glutamate receptor 8 (Rattus norvegicus), sequence (P70579 whole entry, looked up): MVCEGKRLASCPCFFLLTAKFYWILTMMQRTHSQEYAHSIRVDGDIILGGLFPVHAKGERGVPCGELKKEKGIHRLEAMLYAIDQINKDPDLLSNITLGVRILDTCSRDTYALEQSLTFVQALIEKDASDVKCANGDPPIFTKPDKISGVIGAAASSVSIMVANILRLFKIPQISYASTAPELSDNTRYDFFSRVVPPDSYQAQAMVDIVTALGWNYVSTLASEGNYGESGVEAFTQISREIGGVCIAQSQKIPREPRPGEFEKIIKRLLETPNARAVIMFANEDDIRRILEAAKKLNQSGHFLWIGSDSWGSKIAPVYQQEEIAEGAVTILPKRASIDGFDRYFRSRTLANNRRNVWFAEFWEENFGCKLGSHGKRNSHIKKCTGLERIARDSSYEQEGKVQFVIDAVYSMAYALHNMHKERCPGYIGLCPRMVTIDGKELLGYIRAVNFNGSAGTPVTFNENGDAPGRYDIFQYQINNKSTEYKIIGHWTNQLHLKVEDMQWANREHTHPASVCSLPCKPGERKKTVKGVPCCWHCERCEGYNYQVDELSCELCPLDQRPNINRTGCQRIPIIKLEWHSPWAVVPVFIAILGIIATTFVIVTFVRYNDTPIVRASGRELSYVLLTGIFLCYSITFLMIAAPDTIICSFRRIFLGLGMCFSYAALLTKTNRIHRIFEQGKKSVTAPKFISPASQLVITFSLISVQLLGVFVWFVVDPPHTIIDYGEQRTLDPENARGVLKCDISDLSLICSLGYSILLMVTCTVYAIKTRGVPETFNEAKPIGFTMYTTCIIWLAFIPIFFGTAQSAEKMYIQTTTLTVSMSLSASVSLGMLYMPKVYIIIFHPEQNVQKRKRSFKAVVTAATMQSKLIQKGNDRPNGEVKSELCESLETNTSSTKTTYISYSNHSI
`COc1ccc(CCNC(=O)C2CCCN(S(=O)(=O)c3cnc[nH]3)C2)cc1OC` (configuration not stated) gave a z-score of -0.0112.
With `COC(=O)CSC1=NS(=O)(=O)c2ccccc21` the z-score was -2.06.
Work on `O=C(Oc1cccc([N+](=O)[O-])c1)c1cc(-c2ccccc2)nc2ccccc12` yielded a z-score of 0.17.
Work on `CCCOc1ccc(N2C(=O)CC(N3CCN(c4ccccc4OC)CC3)C2=O)cc1` (configuration not stated) yielded a z-score of -0.446.
Work on `C/C(N)=C(/C#N)C(=O)CSc1nc2cc(Cl)ccc2c(=O)n1-c1ccc(C)cc1` yielded a z-score of 2.69.
`COC(=O)C1(O)CC(C(C)C)=NN1C(=O)c1ccc(Cl)cc1` (configuration not stated) showed a z-score of 0.417.
`CCOC(=O)/C=c1\s/c(=C\c2ccc(C)cc2)c(=O)n1CC(=O)NCc1ccco1` gave a z-score of 0.0354.
`CCOC(=O)c1c(-c2ccc(C)o2)csc1NC(=O)CN(C)CC(=O)Nc1ccc(C)cc1` was tested, and the z-score was -0.104.
With `CC(=O)Oc1ccc2c(c1)cc(C)n2C` the z-score was 0.458.
For `Cn1nc(C(F)(F)F)c2cc(NC(=O)OCc3ccc(F)cc3)sc21`, the z-score was 9.32 (active).
`OCc1cn(-c2ccccc2)nc1-c1ccc(-c2nn(-c3ccccc3)cc2CO)cc1` was tested, and the z-score was 0.428.
In the case of `Cc1cc([N+](=O)[O-])cc(C)c1OCC(=O)N/N=C/c1ccc(OC(=O)c2ccccc2Br)cc1`, the z-score is reported as 2.41.
With `COc1ccccc1N1CCN(Cc2cc(Br)c(O)c3ncccc23)CC1` the z-score was 3.32 (active).
With `FC(F)(F)c1cccc(NC(=S)NCc2ccccc2)c1` the z-score was 5.63 (active).
For `Cc1c(C(=O)NN)nc2ccccn12`, the z-score was -0.145.
With `COc1ccc(OC)c(N2Cc3cc(C)c(C)cc3C2)c1` the z-score was 0.286.
With `Cc1ccc(C(=O)Nc2ccc(S(=O)(=O)NCc3ccco3)cc2)cc1` the z-score was 0.0377.
`Clc1cccc(-c2ccc(/C=N/n3cnnc3)o2)c1Cl` was tested, and the z-score was 8.91 (active).
`O=C(Nc1ccccc1F)c1ccc(-n2cncn2)nc1` gave a z-score of -0.0684.
`O=C(Nc1ccncc1)c1ccc2c(c1)C(=O)N(C1CCCCC1)C2=O` was tested, and the z-score was 6.89 (active).
Compound `CN(C)C(=O)CN(c1ccc(F)c(Cl)c1)S(C)(=O)=O` has a z-score of 0.00105.
Compound `COC(=O)c1ccc(CSc2nnc(NC(=O)C3CC(=O)N(c4ccc5c(c4)OCCO5)C3)s2)cc1` (configuration not stated) has a z-score of 0.162.
In the case of `O=C(c1cccn(Cc2cccc(Cl)c2)c1=O)N1CCOCC1`, the z-score is reported as 0.0735.
`Cc1nn(-c2ccccc2)c(C)c1/C=N/NC(=O)c1cc(-c2cccc3ccccc23)n[nH]1` was tested, and the z-score was -0.481.
`C/C(=N/NC(=O)Cc1cccc2ccccc12)c1cccs1` showed a z-score of -0.221.
With `CCOc1ccc(NC(=O)CSc2nnc(C3CC3)n2N)cc1` the z-score was 0.0098.
`O=C(NNC(=O)c1sccc1-n1cccc1)c1cccc(Cl)c1` was tested, and the z-score was 4.1 (active).
In the case of `COc1ccc(OC)c(N(CC(=O)Nc2cccnc2)S(=O)(=O)c2ccccc2)c1`, the z-score is reported as -0.398.
Compound `O=C(c1cnn2c(C(F)(F)F)cc(-c3ccco3)nc12)N1CCc2ccccc2C1` has a z-score of -1.04.
In the case of `CCc1ccc(Nc2nc3ccccc3c(=O)s2)cc1`, the z-score is reported as 2.82.
`CCCCn1nnc(NC(=S)NC(=O)c2cccs2)n1` was tested, and the z-score was 0.0688.
`CC1CCc2sc(C(=O)N/N=C/C3CCCCC3)cc2C1` (configuration not stated) was tested, and the z-score was -0.764.
In the case of `N#Cc1c(-c2ccccc2)[nH]c(=S)[nH]c1=O`, the z-score is reported as -0.744.
With `COC(=O)C1=NN(N=O)C2(CC(=O)N(c3cc(C)cc(C)c3)C2=O)C1` (configuration not stated) the z-score was -0.194.
With `COCC(=O)Nc1cccc2ccccc12` the z-score was 0.3.
With `CC1Cc2ccccc2N1C(=O)Cc1cccs1` (configuration not stated) the z-score was -0.395.
Compound `O=C(CCNC(=O)c1ccccc1Cl)Nc1cccc(C(F)(F)F)c1` has a z-score of -0.204.
`O=C(Nc1ccc2nc3n(c(=O)c2c1)CCCC3)c1ccccc1[N+](=O)[O-]` showed a z-score of -0.424.
For `O=C(CN=C1NC(=O)C(c2ccccc2)(c2ccccc2)N1)NCc1ccc(F)cc1`, the z-score was -0.114.
With `CC1CCCN(S(=O)(=O)c2ccc(C(=O)Nc3nnc(-c4ccccc4Cl)o3)cc2)C1` (configuration not stated) the z-score was 3.98 (active).
`Cc1ccc2nc(NC(=O)c3ccc(NS(=O)(=O)c4cccs4)cc3)sc2c1` gave a z-score of 0.062.
Compound `S=C(N/N=C/c1ccccc1)N1CCOCC1` has a z-score of 2.65.
`CCc1nnc(NC(=O)c2ccc(S(=O)(=O)N3CCCc4ccccc43)cc2)o1` showed a z-score of 0.372.
`Cc1ccc(Cn2nnc3c(=O)[nH]c(C4CCN(S(=O)(=O)c5cc(C)ccc5C)CC4)nc32)cc1` gave a z-score of 0.616.
`Nc1[nH]c(=S)[nH]c(=O)c1-c1ccccc1` showed a z-score of 2.2.
`CCC(=O)Nc1ccc(NC(=S)Nc2ccccc2)cc1` was tested, and the z-score was -0.362.
Compound `CCn1c(-c2cccs2)nc2ccccc21` has a z-score of -0.122.
Work on `O=C(COC(=O)c1cccc([N+](=O)[O-])c1)NCc1ccc2c(c1)OCO2` yielded a z-score of -0.0402.
For `COc1ccc(NC(=S)NC(NC(=O)c2ccccc2Cl)C(Cl)(Cl)Cl)c([N+](=O)[O-])c1` (configuration not stated), the z-score was -0.469.
`CCOC(=O)N1CCC(N2C(=O)c3ccccc3C2Nc2ccccc2)CC1` (configuration not stated) was tested, and the z-score was -0.126.
With `Cc1ccc(SC(C)C(=O)Nc2ccc(S(=O)(=O)N3CCOCC3)cc2)cc1` (configuration not stated) the z-score was 6.05 (active).
For `CCc1ccc2c(c1)/C(=C/C(=O)c1cccs1)C(=O)N2`, the z-score was -0.314.
With `N#CCCn1c(SCC(=O)Nc2ccc(N3CCOCC3)cc2)nc2ccccc21` the z-score was 2.51.
With `CCSc1nc2c(sc3ccccc32)c(=O)n1C(C)C` the z-score was 0.00726.
Compound `CCc1nnc(NC(=O)CSc2nnc(-c3cccnc3)n2CCc2ccccc2)s1` has a z-score of 0.167.
Work on `COc1ccc(N(CC(=O)N2c3ccccc3CC2C)S(=O)(=O)c2c(C)nn(C)c2C)cc1` (configuration not stated) yielded a z-score of -0.0129.
Compound `O=C(O)CCc1ccc(-c2ccc(F)cc2)n1NC(=O)c1ccco1` has a z-score of 0.168.
Compound `O=C(Cn1nc(Cc2cccnc2)c2ccccc2c1=O)N1CCN(C(=O)c2ccco2)CC1` has a z-score of -0.426.
`Cc1nnc(N(Cc2ccccc2)C(=O)c2cnccn2)s1` was tested, and the z-score was 0.0216.
`O=C(NNC(=S)Nc1ccc(F)cc1)c1ccccc1OC(F)F` was tested, and the z-score was -0.00644.
In the case of `COc1ccc(CC(=O)Nc2cccc(-c3csc(C)n3)c2)cc1`, the z-score is reported as 1.88.
In the case of `COc1ccc(/C=N/NC(=S)NC2CCS(=O)(=O)C2)cc1` (configuration not stated), the z-score is reported as -0.113.
In the case of `CCC(C)c1ccc(NC(=S)Nc2ccc(OC)cc2C)cc1` (configuration not stated), the z-score is reported as 0.0172.
`CC(C)(C)NC(=O)c1nc2ccccc2s1` showed a z-score of 0.283.
Compound `CCCn1nnc(NC(=O)COc2cc(C)ccc2C(C)C)n1` has a z-score of 2.14.
Work on `Cc1ccc(/C=C/C(=O)c2cc(Br)ccc2OC(=O)c2ccco2)cc1` yielded a z-score of -0.117.
Compound `CCCCCCCn1ccc(=N)cc1` has a z-score of -0.268.
For `CC1(c2ccccc2)CC(C)(C)N(C(=O)CSc2nnc(N)s2)c2ccccc21` (configuration not stated), the z-score was -0.521.
Work on `Cc1ccc(S(=O)(=O)NC(CC(=O)N2CCc3ccccc32)c2ccco2)cc1` (configuration not stated) yielded a z-score of -0.465.
In the case of `COC(=O)c1c(N)c(C#N)c(C)n1-c1ccccc1`, the z-score is reported as -0.272.
Compound `CC(C)COC(=O)c1nnsc1NC(=O)Nc1ccccc1` has a z-score of 0.142.
Compound `c1ccc(-c2nnc(-c3ccccc3)c(-c3c[nH]c4ccccc34)n2)cc1` has a z-score of 0.446.
